The values below come from PubChem BioAssay (Tox21).

Unmarked numbers belong to inactive results. Records with an inconclusive call do not appear. Calls of active or inactive are those of the source. Unless noted, calls follow the shape of the full dose curve.

Assay [1] is described as follows: Nuclear factor erythroid 2-related factor 2/antioxidant responsive element (Nrf2/ARE) small molecule agonists: qHTS cell viability counter screen in human keratinocytes (AID 1919968; active = well fitted curve in the direction sought with a large enough effect in the repeat runs; an effect the other way counts as inactive or inconclusive; also: nearly all actives have a fitted effect of over 55% in size; also: potency is read from the fitted curve at half-maximal effect). The essentials: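 Viability counter-screen: KeratinoSens reporter cells, DMSO-delivered compounds, 23 h at 37 C, CellTiter-Fluor fluorescence.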
A short description of assay [2]: Nuclear factor erythroid 2-related factor 2/antioxidant responsive element (Nrf2/ARE) small molecule agonists: luciferase reporter gene qHTS assay in human keratinocytes (AID 1919969). Also: nearly all actives have a fitted effect of over 35% in size. Also: potency is read from the fitted curve at half-maximal effect. On the technique in general: Reporter assays use an easily measured gene product as a stand-in for the process of interest.
The target of assay [3] is Gonadotropin-releasing hormone receptor (Homo sapiens) (UniProt P30968). Briefly: Human gonadotropin-releasing hormone receptor (GnRHR) small molecule agonists, calcium flux assay in GnRHR-HEK293 cells (AID 1920063). Also: nearly all actives have a fitted effect of over 35% in size. The method in brief: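 Tox21-format agonist screen using human GnRHR-expressing HEK293 cells and a fluorescent calcium dye; kinetic 3-min fluorescence reading after compound addition, 15-point concentration series run in triplicate.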
Gonadotropin-releasing hormone receptor (Homo sapiens), sequence (P30968 whole entry, looked up): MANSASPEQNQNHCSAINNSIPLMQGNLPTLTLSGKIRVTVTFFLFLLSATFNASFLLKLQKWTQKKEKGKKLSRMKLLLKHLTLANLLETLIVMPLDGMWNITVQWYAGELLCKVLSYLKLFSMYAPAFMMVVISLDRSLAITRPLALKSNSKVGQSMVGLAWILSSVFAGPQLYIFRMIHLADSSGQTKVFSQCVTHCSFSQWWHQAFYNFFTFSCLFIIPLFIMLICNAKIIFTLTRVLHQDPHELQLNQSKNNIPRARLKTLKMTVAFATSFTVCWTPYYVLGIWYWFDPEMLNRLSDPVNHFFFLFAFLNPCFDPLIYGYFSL
On the technique in general: Calcium assays in cells follow changes in intracellular calcium, usually with a dye or a luminescent sensor.

Assay [4] concerns the target KiSS-1 receptor (Homo sapiens) (UniProt Q969F8). The experiment in a line: Human kisspeptin (KISS1R) small molecule agonists, calcium flux assay in KISS1R-HEK293 cells (AID 1920064; active = well fitted curve in the direction sought with a large enough effect in the repeat runs; an effect the other way counts as inactive or inconclusive). The method in brief: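 Intracellular calcium mobilization in KISS1R-HEK293 cells was recorded by fluorescence (Ex/Em 480/540) for 3 min following compound addition to cells pre-loaded 1 h with calcium dye.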

Assay [5] is described as follows: p53 small molecule agonists, cell-based qHTS assay with human liver microsomes (AID 1963577). The method in brief:
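Compounds act here after metabolic activation: human liver microsomes and NADPH, both at 0.5 mg/mL final, were co-added to p53RE-bla cells. Incubation ran 16 h at 37 C, followed by LiveBLAzer detection.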

Assay [6] can be described thus: p53 small molecule agonists, cell-based qHTS assay with rat liver microsomes (AID 1963578). The essentials:
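Read-out is beta-lactamase reporter fluorescence (LiveBLAzer, 2 h, room temperature, dark) in p53RE-bla cells treated 16 h at 37 C with compound, rat liver microsomes and NADPH, both 0.5 mg/mL final.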
On the technique in general: qHTS replaces the single test concentration by a dilution series.

Assay [7] is described as follows: p53 small molecule agonists, cell-based qHTS assay with human liver microsomes: qHTS cell viability counter screen (AID 1963579). Also: nearly all actives have a fitted effect of over 45% in size. The method in brief:
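Cells carrying the p53 response-element beta-lactamase reporter are treated for 16 h at 37 C with test compounds in the presence of human liver microsomes and NADPH (both 0.5 mg/mL final); ATP-based CellTiter-Glo luminescence then reports viability.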

Assay [8] can be described thus: p53 small molecule agonists, cell-based qHTS assay with rat liver microsomes: qHTS cell viability counter screen (AID 1963580). Also: nearly all actives have a fitted effect of over 45% in size. Also: potency is read from the fitted curve at half-maximal effect. The essentials:
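In HCT-116 cells carrying a p53 response element-bla reporter, compounds were metabolically activated in situ by rat liver microsomes with NADPH over 16 h. Cell ATP content then served as the cytotoxicity measure.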

The nature of assay [9]: p53 small molecule agonists, cell-based qHTS assay (AID 1963582; active = well fitted activation curve with a large enough effect in the signal ratio in the repeat runs, not every such curve was filed as active; the % refers to the signal ratio). The method in brief: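 Agonist activity was scored from beta-lactamase FRET fluorescence in p53RE-bla cells treated 16 h at 37 C with compounds in DMSO, substrate incubation being 2 h at room temperature.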
Assay [10] can be described thus: cAMP Responsive Elements (CRE) small molecule agonists, cell-based qHTS assay (AID 1963590). The essentials:
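FRET-based beta-lactamase readout (LiveBLAzer B/G, 2 h RT) quantified CRE activation in HEK 293T CRE-bla cells after 3 h treatment with DMSO-dissolved compounds.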

Assay [11] can be described thus: cAMP Responsive Elements (CRE) small molecule antagonists, cell-based qHTS assay (AID 1963591; active = well fitted inhibition curve with a large enough effect in the signal ratio in the repeat runs, not every such curve was filed as active; the % refers to the signal ratio; also: potency is read from the fitted curve at half-maximal effect). The method in brief:
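qHTS in CRE-bla HEK 293T cells: compound in DMSO, then 0.25 uM NKH477 (final), 3 h at 37 °C/5% CO2; beta-lactamase FRET read-out after 2 h substrate incubation.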

Assay [12] deals with D(2) dopamine receptor (Homo sapiens) (UniProt P14416). The experiment in a line: Dopamine D2 receptor (DRD2) small molecule agonists, cell-based qHTS assay (AID 1963594). Also: nearly all actives have a fitted effect of over 35% in size. The method in brief:
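HEK293 cells stably expressing DRD2 were cultured 24 h at 37 C, then given Ro20-1724 (0.1 mM final) and compounds for 10 min at room temperature. NKH477 (200nM) was then added for 30 min. cAMP was read by HTRF.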

For assay [13] the target is unchanged. The experiment in a line: Dopamine D2 receptor (DRD2) small molecule antagonists, cell-based qHTS assay (AID 1963595; active = well fitted inhibition curve with a large enough effect in the signal ratio in the repeat runs, with a control signal flat; the % refers to the signal ratio). The method in brief: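 Stable D2 receptor HEK293 line, 24 h after seeding. Compound preincubated 10 min, then quinpirole (12 nM) with forskolin analogue NKH477 (200 nM), 30 min, room temperature. Detection by time-resolved FRET of cAMP.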

A short description of assay [14]: p53 small molecule agonists, cell-based qHTS assay: qHTS cell viability counter screen (AID 1963581). Also: nearly all actives have a fitted effect of over 45% in size. Also: potency is read from the fitted curve at half-maximal effect. The essentials:
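Compounds are pinned onto HCT-116 p53RE-bla cells and left 16 h at 37 C. Following the reporter FRET read, ATP is quantified by CellTiter-Glo luminescence after 30 min at room temperature.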

In assay [15] the target is 5-hydroxytryptamine receptor 2A (Homo sapiens) (UniProt P28223). The experiment in a line: 5-hydroxytryptamine receptor 2A (HTR2A) small molecule antagonists, cell-based qHTS assay (AID 1963586). Also: nearly all actives have a fitted effect of over 45% in size. Also: potency is read from the fitted curve at half-maximal effect. The essentials:
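Antagonist-mode intracellular calcium assay: DOI (4 nM) added after 5 min compound pre-incubation at room temperature to dye-loaded HTR2A-CHO cells. Fluorescence followed for 3 min, sampled every second.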

Assay [16] has the same target. Briefly: 5-hydroxytryptamine receptor 2A (HTR2A) small molecule agonists, cell-based qHTS assay (AID 1963587). Also: nearly all actives have a fitted effect of over 30% in size. Also: potency is read from the fitted curve at half-maximal effect. The method in brief: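 HTR2A-CHO cells, plated 18 h at 37 C/5% CO2, dye-loaded 1 h at 37 C; compounds in DMSO added by pin tool (agonist mode). Intracellular calcium flux read as kinetic fluorescence on FDSS over 2 min at 1 s intervals.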
Assay [17] has as its target Muscarinic acetylcholine receptor M1 (Homo sapiens) (UniProt P11229). The experiment in a line: Cholinergic receptor muscarinic 1 (CHRM1) small molecule antagonists, cell-based qHTS assay (AID 1963588). Also: nearly all actives have a fitted effect of over 40% in size. The essentials:
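CHRM1-CHO calcium-flux assay, antagonist mode. Cells were seeded 18 h, dye-loaded 1 h at 37 C and given compound for 5 min at RT, then acetylcholine was added at 50nM. FDSS fluorescence was read 3 min; 15 concentrations, three runs.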

Assay [18] has the same target. The experiment in a line: Cholinergic receptor muscarinic 1 (CHRM1) small molecule agonists, cell-based qHTS assay (AID 1963589). Also: nearly all actives have a fitted effect of over 35% in size. The method in brief:
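Stable CHRM1-CHO cells (human receptor) were incubated 18 h, dye-loaded for 1 h at 37 C and exposed to test compounds for agonist activity, with calcium-dependent fluorescence followed kinetically.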

For assay [19], the target named is Beta-2 adrenergic receptor (Homo sapiens) (UniProt P07550). Briefly: Adrenergic beta2 receptor (ADRB2) small molecule antagonists, cell-based qHTS assay (AID 1963592). Also: nearly all actives have a fitted effect of over 50% in size. Also: potency is read from the fitted curve at half-maximal effect. The method in brief: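 Cells (CHO, stable ADRB2 overexpression) incubated 18-20hr at 37C; compounds added from DMSO; agonist mix (1nM isoproterenol, 100uM IBMX, 25uM Ro-20-1724) added; 0.5hr RT; d2-cAMP and anti-cAMP-cryptate added; 1hr RT; 665/615 nm read.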
Beta-2 adrenergic receptor (Homo sapiens), sequence (P07550 whole entry, looked up): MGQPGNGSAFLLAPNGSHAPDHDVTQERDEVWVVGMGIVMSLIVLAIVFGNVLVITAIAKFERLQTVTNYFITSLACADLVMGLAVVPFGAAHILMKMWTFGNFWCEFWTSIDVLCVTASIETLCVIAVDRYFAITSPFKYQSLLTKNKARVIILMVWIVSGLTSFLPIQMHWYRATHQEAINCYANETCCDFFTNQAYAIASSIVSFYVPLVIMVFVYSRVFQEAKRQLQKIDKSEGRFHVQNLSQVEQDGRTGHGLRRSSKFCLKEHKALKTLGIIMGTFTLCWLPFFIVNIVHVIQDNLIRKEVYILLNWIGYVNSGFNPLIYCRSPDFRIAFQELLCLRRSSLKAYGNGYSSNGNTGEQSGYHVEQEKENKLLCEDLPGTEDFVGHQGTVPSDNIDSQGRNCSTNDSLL

Assay [20] shares this target. Briefly: Adrenergic beta2 receptor (ADRB2) small molecule agonists, cell-based qHTS assay (AID 1963593).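 Also: CHO cells stably overexpressing human ADRB2.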 The method in brief:
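CHO cells stably over-expressing ADRB2 were plated overnight at 37C, then dosed with compounds plus a stimulation mix containing 100uM IBMX and 25uM Ro-20-1724 for 0.5hr at room temperature. cAMP was measured by HTRF competition, 1hr.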

5-hydroxytryptamine receptor 2A (Homo sapiens), sequence (P28223 whole entry, looked up): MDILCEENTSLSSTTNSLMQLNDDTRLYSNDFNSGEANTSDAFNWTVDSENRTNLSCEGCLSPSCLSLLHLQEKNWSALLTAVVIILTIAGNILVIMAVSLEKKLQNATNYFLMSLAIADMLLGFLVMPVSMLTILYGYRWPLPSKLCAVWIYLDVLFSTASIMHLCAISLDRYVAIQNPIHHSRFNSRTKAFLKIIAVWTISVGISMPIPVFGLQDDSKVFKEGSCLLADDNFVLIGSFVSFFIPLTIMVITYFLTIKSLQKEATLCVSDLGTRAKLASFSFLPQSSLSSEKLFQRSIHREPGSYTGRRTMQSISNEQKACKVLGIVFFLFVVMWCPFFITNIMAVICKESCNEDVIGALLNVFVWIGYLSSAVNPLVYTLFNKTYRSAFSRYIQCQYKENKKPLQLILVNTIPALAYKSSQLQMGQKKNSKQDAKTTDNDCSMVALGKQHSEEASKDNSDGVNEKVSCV
D(2) dopamine receptor (Homo sapiens), sequence (P14416 whole entry, looked up): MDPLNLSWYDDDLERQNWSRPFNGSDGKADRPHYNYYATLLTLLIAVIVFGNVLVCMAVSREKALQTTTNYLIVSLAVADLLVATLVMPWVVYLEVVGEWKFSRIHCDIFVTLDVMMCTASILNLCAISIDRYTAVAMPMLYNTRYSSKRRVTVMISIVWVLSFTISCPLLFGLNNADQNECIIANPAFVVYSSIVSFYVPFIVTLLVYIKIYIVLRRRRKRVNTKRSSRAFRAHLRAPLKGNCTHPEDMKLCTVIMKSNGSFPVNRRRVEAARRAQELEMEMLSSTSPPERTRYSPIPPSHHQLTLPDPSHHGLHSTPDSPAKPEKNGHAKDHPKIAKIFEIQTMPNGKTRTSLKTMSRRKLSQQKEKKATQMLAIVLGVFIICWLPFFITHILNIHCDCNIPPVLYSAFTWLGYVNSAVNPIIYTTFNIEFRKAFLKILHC
Muscarinic acetylcholine receptor M1 (Homo sapiens), sequence (P11229 whole entry, looked up): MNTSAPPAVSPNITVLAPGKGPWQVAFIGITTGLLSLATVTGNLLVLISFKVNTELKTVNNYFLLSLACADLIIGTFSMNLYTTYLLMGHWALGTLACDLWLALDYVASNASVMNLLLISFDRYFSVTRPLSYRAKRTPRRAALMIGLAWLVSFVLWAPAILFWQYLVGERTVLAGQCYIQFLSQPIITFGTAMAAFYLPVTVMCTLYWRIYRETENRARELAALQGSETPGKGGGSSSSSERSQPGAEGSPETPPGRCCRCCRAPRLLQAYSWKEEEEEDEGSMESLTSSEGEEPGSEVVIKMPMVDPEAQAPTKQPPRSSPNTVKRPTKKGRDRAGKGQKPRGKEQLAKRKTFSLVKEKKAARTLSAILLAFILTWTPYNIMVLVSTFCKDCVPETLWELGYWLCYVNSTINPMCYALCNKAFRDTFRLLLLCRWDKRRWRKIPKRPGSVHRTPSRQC
KiSS-1 receptor (Homo sapiens), sequence (Q969F8 whole entry, looked up): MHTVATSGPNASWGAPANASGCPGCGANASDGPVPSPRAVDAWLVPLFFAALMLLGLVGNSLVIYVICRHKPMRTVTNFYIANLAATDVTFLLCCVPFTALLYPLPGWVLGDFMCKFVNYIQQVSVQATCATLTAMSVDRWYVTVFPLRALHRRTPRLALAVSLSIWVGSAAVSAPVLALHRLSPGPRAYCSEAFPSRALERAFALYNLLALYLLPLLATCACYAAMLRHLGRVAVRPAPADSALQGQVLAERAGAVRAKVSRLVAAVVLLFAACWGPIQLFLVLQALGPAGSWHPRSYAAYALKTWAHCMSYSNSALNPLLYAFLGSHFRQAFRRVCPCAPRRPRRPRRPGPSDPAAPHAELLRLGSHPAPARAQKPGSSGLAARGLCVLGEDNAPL

Turning to `COc1cc2nc(N3CCN(C(=O)C4CCCO4)CC3)nc(N)c2cc1OC` (stereo unspecified), the Potency result in assay [1], in assay [2], in assay [3], in assay [5], in assay [6] and in assay [7] was “inactive” throughout. Further, the Potency result in assay [8], in assay [9], in [10], in assay [11], in [12] and in [13] was “inactive” in each case. Further, in assay [4], the outcome was inactive.
For `NC1CCN(c2cccc(Cl)n2)CC1`, the Potency entry in [1], in assay [2], in assay [3], in assay [5], in assay [8] and in assay [14] was “inactive” each time. Also, the Potency result in assay [9], in assay [17], in assay [18], in assay [10], in assay [11] and in assay [19] was “inactive” throughout. For the same compound, the Potency entry in assay [12] and in assay [13] was “inactive” throughout. For the same compound, the outcome in assay [4] was inactive. In addition, the Potency was 410 nM (active) in assay [15] and 0.268 µM (active) in [16].
With `CCCCCCCCC(=O)Cl`, the Potency result in assay [1], in [2], in assay [3], in [5], in [7] and in [8] was “inactive” throughout. The Potency entry in assay [14], in [9], in assay [15], in assay [16], in assay [18] and in assay [11] was “inactive” throughout. In addition, the Potency entry in assay [19], in assay [12] and in assay [13] was “inactive” each time. For the same compound, the result in assay [4] was inactive.
Regarding `CNc1c2c(nn1C)CCCC2`, the Potency entry in [1], in assay [2], in assay [3], in assay [5], in [7] and in assay [8] was “inactive” in each case. Moreover, the Potency result in assay [14], in [9], in [15], in assay [16], in [18] and in assay [10] was “inactive” in each case. The Potency entry in assay [11], in assay [20], in [12] and in assay [13] was “inactive” in each case. Also, the result in [4] was inactive.
Regarding `CCCCCCCCCCn1cc[n+](CCCCCCCCCC)c1C`, the Potency in assay [1] was 21.7 µM (active); in [8] it was 32.4 µM (active); in [14], 36.4 µM (active); in [16], 55 µM (active); in [11], 21.7 µM (active); in assay [19] it was 27.3 µM (active). In addition, the Potency result in assay [2], in [3], in [5], in assay [6], in assay [18] and in [12] was “inactive” each time. In assay [4], the result was inactive.
As for `COc1c(N2CCNC(C)C2)c(F)cc2c(=O)c(C(=O)O)cn(C3CC3)c12` (stereo unspecified), the Potency entry in assay [1], in assay [2], in assay [3], in assay [5], in assay [6] and in assay [7] was “inactive” each time. In addition, the Potency entry in assay [14], in [9], in assay [10], in [11], in assay [19] and in assay [12] was “inactive” in each case. Further, the outcome in [4] was inactive.
Consider `CC(C)[C@H](N)C(=O)OCCOCn1cnc2c(=O)[nH]c(N)nc21`, for which the Potency result in assay [1], in assay [2], in [3], in assay [5], in assay [6] and in assay [7] was “inactive” in each case. For the same compound, the Potency result in [8], in assay [9], in assay [10], in [11], in assay [19] and in assay [12] was “inactive” each time. Further, the Potency result in assay [13] was “inactive”. Besides, the Potency in assay [14] is 1.78 µM (active).
Turning to `C=CC(C)(CCC=C(C)C)OC(=O)c1ccccc1` (stereo unspecified), the Potency entry in assay [1], in [3], in [5], in assay [6], in [7] and in assay [8] was “inactive” each time. The Potency entry in assay [14], in [9], in assay [15], in assay [16], in assay [17] and in [18] was “inactive” each time. For the same compound, the Potency entry in assay [10], in assay [11], in assay [19], in assay [12] and in assay [13] was “inactive” each time. For the same compound, the Potency in assay [2] was 24.3 µM (active).
